# According to PubChem BioAssay AID2685 (National Center for Advancing Translational Sciences (NCATS), 2010):
# The campaign covered roughly 320,000 compounds. About 2,100 (0.66%) were called active. Not shown: some 53% with an inconclusive outcome. The call rests on the fitted dose curve; in most records, active means well fitted inhibition curve with a large enough effect in the signal ratio, with a control signal flat (not every such curve was filed as active); inconclusive means small, poorly fitted or top-dose-only effect, or effect the other way, or a change in a side signal; inactive means flat fitted curve, though single readings scatter; the % refers to the signal ratio. Only a selection was taken, and actives are over-represented in it overall.
# Experiment: qHTS Assay for Lipid Storage Modulators in Drosophila S3 Cells;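 on cell number change: cells counted by Cell Tracker Red CMTPX staining in the red channel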
# Details: BODIPY lipid droplet fluorescence, 18-24 h, cells fed with added oleic acid; cell number change: measured here: cell count max response; series mostly up to 46.1 µM
# How it was run: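 Drosophila S3 cells got compounds at several concentrations plus oleic acid (400 uM solution). Laser-scanning cytometry with 488 nm excitation read lipid droplets at 500-530 nm and cells at 575-640 nm. Percent activity was relative to 20 uM Triacsin C.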
# Potency means the concentration at half of the fitted maximal effect.
Structure (SMILES),Potency,cell number change
CC1(C)CSC(=NCCc2ccccc2)N1C(=O)c1ccc(C#N)cc1,1.3 µM (active),-0.734%
CC1Sc2ccc(S(=O)(=O)NCCc3ccccc3)cc2NC1=O (centres undefined),inactive,-2.36%
COc1ccc(S(=O)(=O)N(C)c2ccc(C(=O)N3CCC(C(N)=O)CC3)cc2)cc1,inactive,-14.8%
S=C(NCCc1ccccc1)N1CCn2cccc2C1c1cccnc1 (centres undefined),inactive,-24.1%
COc1cc(/C=C(/C#N)C(=O)NCc2ccccc2)cc(OC)c1OC,inactive,-27.2%
C/C(Cl)=C\Cn1c(NCCc2ccccc2)nc2c1c(=O)n(C)c(=O)n2C,6.51 µM (active),-18.8%
CSc1nnc(N2C(=O)C(O)=C(C(=O)c3ccco3)C2c2ccc(F)cc2)s1 (centres undefined),inactive,-4.48%
O=C(Nc1ccc(S(=O)(=O)N2CCOCC2)cc1)c1cccc(Br)c1,inactive,-4.91%
Nc1nc(C2CCCN2S(=O)(=O)c2ccc(Cl)cc2)cs1 (centres undefined),inactive,-2%
CCC(=O)Nc1ccc(NC(=O)c2ccco2)c(OC)c1,inactive,16%
CC(=O)c1c(COC(=O)c2ccc(Cl)cc2)nc2ccccc2[n+]1[O-],inactive,15.2%
Cn1c(CC(=O)NCCO)c(Sc2ccccc2)c2ccccc21,inactive,-10.3%
O=C(Nc1ccc(OC(F)F)cc1)c1ccccn1,inactive,7.91%
COC(=O)Nc1ccc(S(=O)(=O)N2CCN(c3ccc(F)cc3)CC2)cc1,inactive,–
Cc1[nH]n(-c2ccccc2)c(=O)c1N=Nc1ccc(C(N)=O)cc1,inactive,15.5%
CC(=O)c1ccc(OCC(=O)OCC(=O)Nc2sccc2C(N)=O)cc1,3.66 µM (active),-10.9%
COc1ccc(S(=O)(=O)N(CC(=O)Nc2cccnc2)c2ccccc2OC)cc1,inactive,–
O=C(NCCCN1CCCCC1)C1CCN(c2ncnc3c2nc2n3CCCCC2)CC1,inactive,15.5%

Structure (SMILES),Potency,cell number change
N#Cc1ccc(-c2csc(-c3ccno3)n2)cc1,inactive,9.9%
O=C1C(=O)c2ccccc2C([O-])=C1[n+]1ccccc1,inactive,19.4%
CCCCNC(=O)COc1ccccc1C(=O)c1cc(C#N)c(=O)n(CCOC)c1,inactive,1.51%
COc1cccc(/C=N/n2nnnc2N)c1O,inactive,2.87%
COc1ccccc1NC(=O)CCNC(=O)c1ccc(C)cc1,inactive,–
CCOC(=O)CSc1ncnc2c1cnn2-c1ccccc1,inactive,-3.98%
Cc1cc(C)cc(-n2c(C)cc(/C=N/NC(=O)c3ccncc3)c2C)c1,inactive,-4.41%
Cc1ccc(S(=O)(=O)N2CCOCC2)cc1NC(=O)COc1ccc(C(=O)c2ccccc2)cc1,7.31 µM (active),12.9%
Cc1[nH]n(-c2ccccc2)c(=O)c1C(=O)c1ccc(Cl)cc1,inactive,-16%
CC(=O)Nc1cccc(NC(=O)c2ccccc2OCc2ccccc2)c1,0.103 µM (active),4.05%
Cc1cc(C)cc(NC(=O)C(=S)NCc2ccccc2)c1,inactive,9.48%
O=C1C(Cl)=C(N2CCOCC2)C(=O)N1c1ccccc1F,inactive,-18.5%
CCOC(=O)c1nc2sc(C)c(C)c2c(=O)[nH]1,inactive,-3.45%
CCOC(=O)C1CCN(C(=O)Cn2cnc3sc(C)c(S(=O)(=O)N4CCOCC4)c3c2=O)CC1,inactive,1.25%
COCCOC(=O)c1c(NC(=O)CNc2ccc(C)c(F)c2)sc(C(N)=O)c1C,inactive,3.82%
COc1ccc(/C(O)=C2/C(=O)C(=O)N(CCCN(C)C)C2c2ccccc2)cc1Cl (centres undefined),13 µM (active),2.04%
Cc1ccc(NC(=O)c2cccnc2)cc1S(=O)(=O)N(C)C,inactive,5.29%
CC1CN(C(=O)c2cccc(C(=O)N3CC(C)OC(C)C3)c2)CC(C)O1 (centres undefined),18.4 µM (active),7.82%
